# According to PubChem BioAssay AID1745850 (National Center for Advancing Translational Sciences (NCATS), 2022):
# About 260 (12%) of roughly 2,100 compounds were called active. Roughly 58% stayed inconclusive and do not appear here. Some of the results follow. Unmarked numbers belong to inactive results. The call rests on the fitted dose curve; in most records, active means well fitted cell-killing curve with a large enough effect; inconclusive means small, poorly fitted or top-dose-only effect, or effect the other way; inactive means flat fitted curve, though single readings scatter.
# Test: Viability Counterscreen for Confirmatory qHTS for Inhibitors of ATXN expression; further: nearly all actives have a fitted effect of over 50% in size
# Details: HEK-293 ATXN2-luc cells viability, CellTiter-Fluor, 24 h; activity change, negative = cytotoxicity: at the top concentration
# Excerpt: PI: Daniel Scoles Ph.D. University of Utah School of Medicine, Salt Lake City, Utah MLPCN Grant: NS073009 Spinocerebellar ataxia type 2 (SCA2) is a multisystem neurodegenerative disease caused by a dominantly acting mutation leading to expansion of a polyQ domain in the ataxin-2 protein (ATXN2). SCA2 patients develop progressive ataxia and later lose function in other neuronal systems. Prominent parkinsonian signs develop in some patients. Like many neurodegenerative disorders, no symptomatic or disease-modifying treatments are known. The primary objective of the proposed research is to identify compounds inhibiting ATXN2 expression and to test them for efficacy in SCA2 mouse models. We have developed a cell-based assay paired with an in vivo mouse model using identical luciferase expression constructs. This approach takes advantage of an ATXN2-luciferase transgene, with the luciferase gene flanked by the upstream and downstream portions of the ATXN2 gene. Here we describe a 5-7 dose quantitative high thoroughput screen (qHTS) for compounds lowering ATXN2 expression. We screened the NIH Molecular Libraries Small Molecule Repository (MLSMR) and NCGC's mechanistically annotated (MIPE) and drug repurposing (NPC) collections of compounds for lowering expression of an ATXN2-luciferase reporter in HEK-293 cells. The assay is a multiplexed cell viability assay to ensure target reduction in the absence of cytotoxicity. Secondary qHTS assays included a CMV-luciferase reporter expressed in HEK-293 cells as well as a biochemical assay using recombinant luciferase to detect inhibitors of the reporter enzyme. Compounds that inhibit ATXN2 expression but is not cytotoxic were selected for confirmatory and secondary screens.
# PROTOCOL TABLE (as described by Inglese J, Shamu CE and Guy RK. 2007) SEQUENCE No. (e.g., 1, 2, 3, etc.); […] (e.g., Cells, Incubation, Reagent, etc.); VALUE; DESCRIPTION. 1; Cells; 4 uL; white, solid bottom, 1536-well Greiner assay plate. 2; Incubation; 2 hr; 37 degree C in 5% humidified CO2. 3; Compounds; 23 nL; Kalypsis pintool (Wako USA) equipped with a 1536-well pin head. 4; Incubation; 24 hr; 37 degree C in 5% humidified CO2. 5; Reagent; 1 uL; Gly-Phe-7-Amino-4-trifluoromethylcoumarin. 6; Incubation; 30 min; 37 degree C in 5% humidified CO2. 7; Detection; Fluorescence; ViewLux plate reader (PerkinElmer). 8; Reagent; 3 uL; SteadyGlo luciferase solution (Promega). 9; Incubation; 5 min; room temperature. 10; Detection; Luminescence; ViewLux plate reader (PerkinElmer). NOTES (numbers refer to Sequence numbers above) 1. S2 cells expressing ATXN2-luciferase reporter were suspended in phenol-red free DMEM and dispensed in assay plates using a Multidrop Combi dispenser (Thermo Fisher Scientific). Wells containing medium only were plated on each plate, and values were used to normalize (100% inhibition) in the luciferase and CellTiter-Fluor assays. 2. Assay plates were incubated. Evaporation was prevented by covering assay plates with metal lids containing holes to allow gas diffusion. 3. Compounds were added in a dose response manner with the final concentrations of 57, 11.4, 2.28, 0.46, 0.091, 0.018, 0.0037 uM. Vehicle-only plates, with DMSO being pin-transferred to columns 5-48, were inserted uniformly at the beginning and the end of each library to monitor and record any shifts in assay performance. 5. 125 uM Gly-Phe-7-Amino-4-trifluoromethylcoumarin (MP Biomedicals) working concentration was used at a final concentration of 25 uM. 7. To assess cell viability; the assay plates were read using the ViewLux high-throughput CCD imager (PerkinElmer), wherein single end-point fluorescence measurement was acquired (excitation 405/10; emission 540/25 nm). 8. Detection reagent SteadyGlo Luciferase (Promega) was added to the assay plate. 10. Luminescence is then measured on the ViewLux imager equipped with a clear emission filter using a 2 sec exposure. […]
# Potency means the concentration at half of the fitted maximal effect.
SMILES,"activity change, negative = cytotoxicity",Potency
COC(=O)C1=C(C)N(c2ccc(Cl)c(Cl)c2)C(=O)C1,-20%,–
CSc1sc(-c2nnc(SCC(=O)Nc3ccc(Cl)cc3)n2C)c2c1C=CCC2,-6.66%,–
c1ccc(COc2ncnc3c2ncn3CCCN2CCN(Cc3cccc4ccccc34)CC2)cc1,–,25.1 µM (active)
OC(c1ccccc1)(c1nc(-c2cc3ccccc3o2)cs1)C(F)(F)F (stereo unspecified),-13% [at 57.5 µM],–
COc1ccc(NC2=NCC(Cc3ccc(Br)cc3)S2)cc1 (stereo unspecified),-15.6%,–
CC(=O)NC(c1cccs1)c1cc([N+](=O)[O-])c2cccnc2c1O (stereo unspecified),–,12.6 µM (active)
Cc1cc(C)cc(NC(=O)CCc2nc3sc4c(c3c(=O)[nH]2)CCCC4)c1,-28.2%,–
O=C(c1ccco1)N1CCN(c2ncnc3scc(-c4cccs4)c23)CC1,-14.1%,–
O=[N+]([O-])c1ccc(O)c(/C=N/Nc2ccccn2)c1,–,10 µM (active)
O=C(CC1NCCc2ccccc21)Nc1ccc(Cl)cc1 (stereo unspecified),11.4%,–
CCCCOc1ccc(NC2=NC3(CCCC3)N=C(N)N2)cc1,-22.7% [at 57.5 µM],–
COc1ccc(C(=O)Nn2c(SCC(=O)c3ccccc3)nc3ccccc3c2=O)cc1,-26% [at 57.5 µM],–
O=C(O)CSc1cc(NS(=O)(=O)c2ccc(Cl)cc2)c2ccccc2c1O,–,35.5 µM (active)
FC(F)(F)c1cc(-c2ccccn2)nc2cc(-c3ccccc3)nn12,-8.59% [at 57.5 µM],–
O=C(N/N=C\c1ccc([N+](=O)[O-])s1)c1cncc(Br)c1,–,11.2 µM (active)
CC(O)(c1ccccc1)c1nc(-c2ccncc2)cs1 (stereo unspecified),-3.76%,–
Cc1cccc(OCCCC(=O)Nc2nccs2)c1,1.34%,–
O=C(Nc1cccnc1)C1Cc2c(-c3ccc4c(c3)OCO4)ccnc2O1 (stereo unspecified),-4.94%,–
O=C(N/N=C\c1cc(Br)ccc1O)c1ccc(S(=O)(=O)N2CCCCC2)cc1,7.84%,–
CCN(CC)CCCNc1nc2ccccc2c2nc(-c3ccncc3)nn12,–,25.1 µM (active)
Cc1c(N=C2N=C(NC(=O)c3ccc(F)cc3)c3ccccc32)c(=O)n(-c2ccccc2)n1C,-23.7%,–
Cc1ccc(OCC(O)Cn2c(=N)n(CCN3CCCCC3)c3ccccc32)cc1 (stereo unspecified),–,22.4 µM (active)

SMILES,"activity change, negative = cytotoxicity",Potency
CC1(C)Cc2c(ccc3ccccc23)C2=C(C(=O)N3CCCC3)C(=O)C(=O)N21,-14.3% [at 57.5 µM],–
COc1cc(/C=C/C(=O)Nc2ccc(OC)c(S(=O)(=O)N3CCOCC3)c2)ccc1OCC#N,-23%,–
CCc1c(C)nc2ncnn2c1N1CCC(C(=O)Nc2ccc(C)cc2)CC1,-16.8% [at 57.5 µM],–
O=C(CP(=O)(c1ccccc1)c1ccccc1)N/N=C/c1cc(Br)cc(Br)c1O,1.93%,–
Cc1csc2c(N3CCN(C(=O)Nc4ccc(Cl)c(Cl)c4)CC3)ncnc12,-12.7%,–
Cc1nnc(SC(C)C(=O)Nc2ccc(Cl)cn2)n1Cc1ccccc1 (stereo unspecified),-12.7% [at 57.5 µM],–
CN(C)CCCN(C(=O)c1ccc(S(=O)(=O)N(C)Cc2ccccc2)cc1)c1nc2cc3c(cc2s1)OCO3,–,25.1 µM (active)
COc1ccc(OCCNC(=O)C2(C)CCN2Cc2ccc3ccccc3c2)cc1 (stereo unspecified),-28.2% [at 57.5 µM],–
Cc1ccc(OCCNC(=O)c2cncc(Br)c2)cc1C,-20.8% [at 57.5 µM],–
O=c1[nH]c(CN2CCN(c3ncccn3)CC2)nc2c(Br)cc(Br)cc12,-9.08%,–
O=C(/C=C/NNC(=O)c1ccccc1)c1ccc([N+](=O)[O-])cc1,–,12.6 µM (active)
O=C(CN1C(=O)c2ccccc2S1(=O)=O)c1ccc(Cl)cc1Cl,-6.86% [at 57.5 µM],–
c1ccc(CN=C(NCc2ccccc2)NCc2ccccc2)cc1,–,31.6 µM (active)
CC(Sc1ccc(Cl)cc1)C(=O)NNC(=O)c1ccccc1O (stereo unspecified),-10%,–
O=[N+]([O-])c1ccc(O)c2ncccc12,–,11.2 µM (active)
COCCCNCCCOc1ccc(Cl)cc1C(C)(C)C,–,35.5 µM (active)
CN(C)CCNC(=O)c1ccc(Cl)c2cc3ccccc3nc12,–,10 µM (active)
CC1=NN(c2nc3ccccc3[nH]2)C(=O)C1Cc1ccccc1 (stereo unspecified),–,8.91 µM (active)
NC(=O)c1cccc(Nc2nc(C(N)Cc3ccc(C(F)(F)F)cc3)cs2)n1 (stereo unspecified),-3.62%,–
CC1(S(=O)(=O)O)CC(=O)c2ccccc2C1=O (stereo unspecified),3.58% [at 57.5 µM],–
COc1ccc(O)c(/C=N/NC(=O)CSc2nnc(C)n2-c2ccccc2)c1,-23.6%,–
Cc1ccc(S(=O)(=O)Nc2cc(Cl)c(O)c3ncccc23)cc1,–,10 µM (active)

SMILES,"activity change, negative = cytotoxicity",Potency
Cc1cc(C(=O)CN2C(=O)c3ccccc3S2(=O)=O)c(C)n1CC1CCCO1 (stereo unspecified),-6.33% [at 57.5 µM],–
COc1ccc2c(c1)CCCN2S(=O)(=O)c1ccc(Cl)cc1,-21.8% [at 57.5 µM],–
CCOc1ccccc1C(=O)Nc1ccc2nc(N3CCN(c4ncccn4)CC3)cc(C)c2c1,–,11.2 µM (active)
CCn1c2ccccc2c2cc(NC(=O)COC(=O)c3cc(S(=O)(=O)N4CCCCC4)ccc3Cl)ccc21,1.01%,–
CCC1=C(CC2NCCc3ccccc32)CC2c3cc(OC)c(OC)cc3CCN2C1 (stereo unspecified),–,10 µM (active)
Cc1ccc(S(=O)(=O)NCC(=O)N/N=C/c2ccccc2O)cc1,-10.1%,–
Cn1c(SCC(=O)N/N=C/c2ccc([N+](=O)[O-])s2)nnc1-c1ccc(Cl)cc1,–,11.2 µM (active)
COc1cc(/C=C(/C#N)C(=O)NCCc2c[nH]c3ccccc23)ccc1OCc1ccccc1F,–,25.1 µM (active)
COc1cccc2c1C(=N)c1c(O)c3c(c(O)c1C2=O)CC(O)(C(C)=O)CC3OC1CC(N)C(O)C(C)O1 (stereo unspecified),–,4.47 µM (active)
CCCOc1ccccc1C1NC(=O)NC(C)=C1C(=O)OCc1ccccc1 (stereo unspecified),-14%,–
Cc1nnc(SCC(N)=O)n1CC1CCCO1 (stereo unspecified),-18.5% [at 57.5 µM],–
OC1(c2ccc(Cl)cc2)CCN(Cc2c[nH]c3ccccc23)CC1,-15.6%,–
Cc1cc(OCCCCCn2ccnc2)cc(C)c1Cl,-28.4% [at 57.5 µM],–
Cn1c(S(=O)(=O)c2ccc([N+](=O)[O-])cc2)nc(Br)c1Br,-5.53%,–
OC(c1ccc(Cl)cc1)c1ncc(-c2cccc(C(F)(F)F)c2)[nH]1 (stereo unspecified),2.6%,–
Cc1ccc(-c2c(C#N)c(N)n3c(nc4ccccc43)c2C#N)cc1,-27.3% [at 57.5 µM],–
O=S(=O)(c1ccc2nc(COc3ccc(Cl)cc3Cl)[nH]c2c1)N1CCOCC1,3.51%,–
CCC(CC)C(=O)c1c[nH]c(C(=O)NCc2ccccn2)c1,-5.14% [at 57.5 µM],–
Cc1cccc(OCCn2cc(/C=N/NC(=O)c3ccncc3)c3ccccc32)c1,-6.67%,–
O=C(CNC(=O)c1cccc(Br)c1)N/N=C/c1cc(Br)cc(Br)c1O,-26.1% [at 57.5 µM],–
CN(C)CCNc1ccc2ncn3c4ccc(O)cc4c(=O)c1c23,-23.3%,–
O=C(/C=C/Nc1ccc(S(=O)(=O)Nc2ncccn2)cc1)c1ccc(Cl)c(Cl)c1,-21.3% [at 57.5 µM],–
